Screening data (PubChem)
Rows were chosen to be rich in hits. Some 7.5% of all compounds tested hit in one or more screens of this group.
B2AR arrestin – recruits beta-arrestin to the human beta2-adrenergic receptor; P07550; beta-arrestin recruitment to beta2AR, cell-based reporter; Potency, µM (titrated, usually from 46.1 µM), inactives show at the highest dose activation, usual class: activators; hit rate 0.02% among 330,000; AID 492947;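 further: potency means the concentration at half of the fitted maximal effect; 0% = DMSO controls and full agonism = EC100 isoproterenol or metaproterenol; nearly all actives have a fitted effect of over 65% in size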
TSHR antagonist – antagonists of human thyroid stimulating hormone receptor; P16473; TSHR-expressing cells, TSH-stimulated cAMP HTRF, 2 h; active compounds read low; activity change, negative = inhibition, % at 11.5 µM; hit rate 0.2% among 330,000; AID 504810;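 active means activity change below a set negative limit, meaning inhibition stronger than a set level, cut at about -70% in these data; inconclusive means activity change between two set negative limits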
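Cell-based HTRF cAMP assay; TSHR cells + compound, TSH EC80 (4nM final), 2 h, 37 deg C. Lysis with anti-cAMP cryptate and cAMP-d2, 30 min RT, read 665/620 nm.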
ELG1 repair inh – inhibitors of ELG1-dependent DNA repair in HEK293T cells | Potency, µM (titrated, usually from 46.1 µM), inactives show at the top dose activity change, negative = inhibition, actives largely listed as inhibitors | HEK293T ELG1-luciferase reporter, luminescence, 16 h; DNA damage induced by 5-fluorouridine | hit rate 2.3% among 330,000; further: potency means the concentration at half of the fitted maximal effect; nearly all actives have a fitted effect of over 55% in size
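Luminescence from the luciferase reporter, measured 30 min after ONE-Glo reagent at room temperature, was the read-out. Beforehand, 2,000 cells per well were exposed for 16 hr at 37 °C to 5-fluorouridine together with compound or vehicle.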
Gal4-VP16 FLuc – counter-screen for ROR gamma inhibitors: Gal4-VP16 reporter | Drosophila S2 Gal4-VP16 UAS-luciferase, luminescence, 20 h | Potency, µM (highest dose often 53.6 µM), for the others: at the top dose activity, negative = inhibition, actives largely listed as inhibitors | hit rate 3.5% among 310,000 | AID 2546;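 further: Gal4-VP16 expression switched on by copper sulfate through the metallothionein promoter; potency means the concentration at half of the fitted maximal effect; nearly all actives have a fitted effect of over 50% in size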
RORg inh – ROR gamma (mouse) transcription inhibition; P51450; Drosophila S2 Gal4-RORgamma UAS-luciferase reporter, 20 h; Potency, µM (highest dose often 53.6 µM), for inactives: at the highest dose activity change, negative = inhibition, usual class: inhibitors; hit rate 5.4% among 310,000; AID 2551; further: potency means the concentration at half of the fitted maximal effect; nearly all actives have a fitted effect of over 60% in size
Target sequence (P51450 whole entry, looked up, the tested form may be a part): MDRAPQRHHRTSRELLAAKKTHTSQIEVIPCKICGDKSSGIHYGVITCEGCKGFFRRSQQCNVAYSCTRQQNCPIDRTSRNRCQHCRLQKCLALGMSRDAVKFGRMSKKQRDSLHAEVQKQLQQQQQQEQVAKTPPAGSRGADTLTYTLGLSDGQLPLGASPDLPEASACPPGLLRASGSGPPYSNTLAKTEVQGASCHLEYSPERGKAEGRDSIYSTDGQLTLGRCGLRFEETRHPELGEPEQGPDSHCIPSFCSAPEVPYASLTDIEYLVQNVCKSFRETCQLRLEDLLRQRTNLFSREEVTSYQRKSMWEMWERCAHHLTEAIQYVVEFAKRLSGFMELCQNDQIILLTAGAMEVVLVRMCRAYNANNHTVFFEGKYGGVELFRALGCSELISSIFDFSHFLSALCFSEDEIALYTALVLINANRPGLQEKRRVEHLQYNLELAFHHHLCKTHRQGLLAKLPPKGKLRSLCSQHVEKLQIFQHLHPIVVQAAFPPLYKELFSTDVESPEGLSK
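Using a luciferase readout, inhibitors were identified by reduced reporter activity in Drosophila cells coexpressing a copper-inducible Gal4–ROR gamma fusion and UAS-driven Photinus luciferase, incubated 20 hr after 700 uM copper sulfate.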
An asterisk follows results filed as active; [ ] = dose if it differs, or a comment. Unless noted, the call rests on the fitted dose curve; in most records, active means well fitted curve in the direction sought with a large enough effect; inconclusive means small, poorly fitted or top-dose-only effect, or another doubt; inactive means no such curve, though single readings can be large; an effect the other way counts as inactive or inconclusive. Unless noted, on the % scale 0 is the no-effect control and ±100 the full control effect.

How did Cc1ccc2oc(C(=O)Nc3nnc(CC(C)C)s3)c(C)c2c1 do in these assays?
B2AR arrestin: -1%; TSHR antagonist: -1; ELG1 repair inh: inconclusive; Gal4-VP16 FLuc: 2%; RORg inh: 7.1µM*

What do the screens show for `O=C(NCc1nc2ccccc2[nH]1)C1=C[C@@H](c2csc3ccccc23)C[C@@H](OCCCCO)O1`?
B2AR arrestin: 0%; TSHR antagonist: 0; ELG1 repair inh: 23µM*; Gal4-VP16 FLuc: 13%; RORg inh: 0%

Results for Cc1ccc2nc(-c3ccc(S(=O)(=O)N4CCOCC4)cc3)cn2c1 ?
B2AR arrestin: 0%; TSHR antagonist: 0; ELG1 repair inh: inconclusive; Gal4-VP16 FLuc: 13%; RORg inh: -1%

Results for Cc1ccc(S(=O)c2snnc2C)cc1 (centres undefined) ?
B2AR arrestin: 0%; TSHR antagonist: 6; ELG1 repair inh: -5%; Gal4-VP16 FLuc: -6%; RORg inh: 4%

Results for Cn1c(N2CCOCC2)c(/C=N/O)c2ccccc21 ?
B2AR arrestin: 0%; TSHR antagonist: -1; ELG1 repair inh: -6%; Gal4-VP16 FLuc: 7%[10 µM]; RORg inh: -1%

How did Cc1cc(C)c(S(=O)(=O)NCC23C=CC(O2)C2C(=O)N(c4ccccc4)C(=O)C23)c(C)c1 (centres undefined) do in these assays?
B2AR arrestin: 0%; TSHR antagonist: 33; ELG1 repair inh: 2%; Gal4-VP16 FLuc: inconclusive; RORg inh: 16µM*

Results for CC(=O)N(C)C1=C(N2CCOCC2)C(=O)c2ccccc2C1=O ?
B2AR arrestin: -1%; TSHR antagonist: 15; ELG1 repair inh: inconclusive; Gal4-VP16 FLuc: inconclusive; RORg inh: 8.9µM*

Results for C=CC(=O)N1CCCC(Nc2nc(Nc3ccc(N(C)C(=O)CC)cc3C)nc3nc[nH]c23)C1 (centres undefined) ?
B2AR arrestin: 0%; TSHR antagonist: 1; ELG1 repair inh: -6%

Results for O=C(c1cnn2c(C(F)(F)F)cc(-c3cccs3)nc12)N1CCN(Cc2ccccc2)CC1 ?
B2AR arrestin: 3%; TSHR antagonist: -8; ELG1 repair inh: 6.5µM*; Gal4-VP16 FLuc: -5%; RORg inh: inconclusive

How did N#C/C(=C\c1ccccc1C(F)(F)F)C(=O)Nc1ccccc1 do in these assays?
B2AR arrestin: 0%; TSHR antagonist: 2; ELG1 repair inh: 3%; Gal4-VP16 FLuc: 3%; RORg inh: -11%[10 µM]

How did Cc1cc2oc(=O)cc(CN(C)Cc3ccccc3)c2cc1C(C)C do in these assays?
B2AR arrestin: 3%; TSHR antagonist: -1; ELG1 repair inh: -8%; Gal4-VP16 FLuc: 2%; RORg inh: 13%

How did CC(=O)NC(=O)c1ccc(-c2ccc(Cl)cc2)o1 do in these assays?
B2AR arrestin: inconclusive; TSHR antagonist: 30; ELG1 repair inh: inconclusive; Gal4-VP16 FLuc: inconclusive; RORg inh: 21%

Results for CCN(CC)C(=O)N1CCC(NC(=O)c2ccc(C(C)(C)C)cc2)CC1 ?
B2AR arrestin: 0%; TSHR antagonist: -5; ELG1 repair inh: 21µM*; Gal4-VP16 FLuc: -7%; RORg inh: inconclusive

What do the screens show for `CC1CN(S(=O)(=O)c2cccc(-c3cn4ccccc4n3)c2)CC(C)O1` (centres undefined)?
B2AR arrestin: 0%; TSHR antagonist: -34; ELG1 repair inh: inconclusive; Gal4-VP16 FLuc: 0.35µM*; RORg inh: inconclusive

How did N#CCCn1c(=O)cnc2cnc(Oc3ccccc3)nc21 do in these assays?
Gal4-VP16 FLuc: -6%; RORg inh: 2%

How did Cc1ccnc(Nc2nc(-c3ccc(F)cc3)cs2)c1 do in these assays?
B2AR arrestin: 0%; TSHR antagonist: inconclusive; ELG1 repair inh: inconclusive; Gal4-VP16 FLuc: inconclusive; RORg inh: 11µM*

How did S=C1NC[C@H](c2ccccc2)N1CCCCC1CCCCC1 do in these assays?
B2AR arrestin: 0%; TSHR antagonist: -14; ELG1 repair inh: 2%; Gal4-VP16 FLuc: 3.2µM*; RORg inh: 0.45µM*

How did CC(C)(C)OC(=O)NCCCC[C@H](NC(=O)c1nc[nH]c1C(=O)N1CCc2ccccc2C1)C(=O)OC(C)(C)C do in these assays?
B2AR arrestin: 0%; TSHR antagonist: 5; ELG1 repair inh: 8.2µM*; Gal4-VP16 FLuc: -17%; RORg inh: inconclusive

Results for C=CCNC(=S)NNC(=O)c1csc(C)c1C ?
B2AR arrestin: 0%; TSHR antagonist: 17; ELG1 repair inh: 25%; Gal4-VP16 FLuc: 7.9µM*; RORg inh: inconclusive

How did Cc1ccc2sc(NNC(=O)c3cc(-c4cccs4)nc4ccccc34)nc2c1C do in these assays?
B2AR arrestin: -1%; TSHR antagonist: 4; ELG1 repair inh: inconclusive; Gal4-VP16 FLuc: 18µM*; RORg inh: 4.5µM*

Results for Cc1sc(N/N=C/c2cc([N+](=O)[O-])ccc2O)nc1-c1ccccc1 ?
B2AR arrestin: 0%; TSHR antagonist: -16; ELG1 repair inh: inconclusive; Gal4-VP16 FLuc: 0.71µM*; RORg inh: 0.28µM*

How did O=[N+]([O-])c1ccc(O)c(/C=N/Nc2ccccc2Cl)c1 do in these assays?
B2AR arrestin: 0%; TSHR antagonist: -32; ELG1 repair inh: inconclusive; Gal4-VP16 FLuc: inconclusive; RORg inh: inconclusive

What do the screens show for `COc1cc(C(C[N+](=O)[O-])c2c(-c3ccccc3)cc3ccccn23)cc(OC)c1OC` (centres undefined)?
B2AR arrestin: 0%; TSHR antagonist: 1; ELG1 repair inh: inconclusive; Gal4-VP16 FLuc: inconclusive; RORg inh: inconclusive

How did OCC1OC(O)C(O)C(O)C1O (centres undefined) do in these assays?
Gal4-VP16 FLuc: -4%; RORg inh: 9%

What do the screens show for `CCCc1cc(N2CCCC2)n2nc(C)c(-c3ccccc3)c2n1`?
B2AR arrestin: 0%; TSHR antagonist: -24; ELG1 repair inh: -11%; Gal4-VP16 FLuc: 3%[0.365 µM]; RORg inh: inconclusive

What do the screens show for `O=C(c1ccccc1)N1N=C(C(F)(F)F)CC1(O)c1ccccc1` (centres undefined)?
B2AR arrestin: 0%; TSHR antagonist: 18; ELG1 repair inh: -3%; Gal4-VP16 FLuc: inconclusive; RORg inh: -24%[1.91 µM]

What do the screens show for `CCn1cc(C(=O)NCCCN2CCCC2)c(=O)c2cc(S(=O)(=O)N3CCc4ccccc4C3)ccc21`?
B2AR arrestin: 0%; TSHR antagonist: 0; ELG1 repair inh: 10%; Gal4-VP16 FLuc: -5%; RORg inh: -14%

What do the screens show for `Cc1cccc(NC(=O)CCNC(=O)c2ccc(Br)cc2)c1C`?
B2AR arrestin: 0%; TSHR antagonist: -4; ELG1 repair inh: -4%; Gal4-VP16 FLuc: 4%; RORg inh: -2%

How did CC(C)Oc1ccc(C(=O)NC(=S)Nc2ccc(CN3CCOCC3)cc2)cc1 do in these assays?
B2AR arrestin: 0%; TSHR antagonist: -5; ELG1 repair inh: inconclusive; Gal4-VP16 FLuc: 13µM*; RORg inh: 7.1µM*

What do the screens show for `COc1ccccc1N(C)S(=O)(=O)c1ccc(C(=O)Nc2ccc3nc(C)sc3c2)cc1`?
B2AR arrestin: 0%; TSHR antagonist: -4; ELG1 repair inh: 26µM*; Gal4-VP16 FLuc: -18%; RORg inh: inconclusive

How did COc1ccc2nc(N/C(N)=N/C(=S)Nc3ccc(C)c(C)c3)nc(C)c2c1 do in these assays?
B2AR arrestin: 5%; TSHR antagonist: 12; ELG1 repair inh: -26%; Gal4-VP16 FLuc: inconclusive; RORg inh: 0.79µM*

How did CC(C)CO/N=C1/C[C@@H](O)[C@@H](O)[C@@H]2[C@@H]3C(=O)N(Cc4ccccc4)C(=O)[C@H]3CC[C@H]12 do in these assays?
Gal4-VP16 FLuc: 8%[10 µM]; RORg inh: 6%[10 µM]

What do the screens show for `CC(=O)C1=NN(c2ccccc2)C(c2cccs2)N1c1ccc(N(C)C)cc1` (centres undefined)?
B2AR arrestin: -1%; TSHR antagonist: -35; ELG1 repair inh: 16µM*; Gal4-VP16 FLuc: inconclusive; RORg inh: -22%
